# Laboratory results: publication PMC7862700, “An all-to-all approach to the identification of sequence-specific readers for epigenetic DNA modifications on cytosine”
# What was measured:
# Assay in all cases: DAPPL (digital affinity profiling via proximity ligation, sequencing); 10 mM Tris-HCl pH 7.5, 50 mM NaCl, 1 mM DTT, 4% glycerol, room temperature, 30 min; GST-TFs on glutathione beads, 16-mer random dsDNA library, 0.1% formaldehyde crosslink after washing; high values mean tight binding
# [1] = target: T1, FEV (Homo sapiens, UniProt Q99581 1-238); conditions: protein: recombinant; tags: N-terminal GST; dsDNA, one strand shown
# T1 sequence: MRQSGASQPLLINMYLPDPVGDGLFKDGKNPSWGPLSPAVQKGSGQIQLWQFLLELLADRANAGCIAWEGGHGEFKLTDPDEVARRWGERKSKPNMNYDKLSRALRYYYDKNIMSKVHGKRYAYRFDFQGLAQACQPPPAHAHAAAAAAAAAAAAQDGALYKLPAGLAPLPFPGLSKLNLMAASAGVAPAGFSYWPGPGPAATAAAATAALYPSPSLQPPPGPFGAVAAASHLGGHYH
# Summary of the method: (§1)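 Pools were built from human transcription factors expressed in yeast as GST fusions, captured on glutathione beads and DNA-barcoded, along with a tag-only sample. Incubation with 200 nmole of a 16-mer random double-stranded DNA library lasted 30 min at room temperature in Tris/NaCl/DTT/glycerol buffer, and was followed by washing, 0.1% formaldehyde crosslinking, proximity ligation, PCR amplification and Illumina NextSeq500 sequencing. Binding signal is the quotient of each hexamer's read frequency for a factor and its frequency for the tag-only sample.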
# [2] = target: ETV5 (Homo sapiens, UniProt P41161 1-510); conditions: protein: recombinant; tags: N-terminal GST; dsDNA, one strand shown
# Chain of ETV5 (P41161 whole entry): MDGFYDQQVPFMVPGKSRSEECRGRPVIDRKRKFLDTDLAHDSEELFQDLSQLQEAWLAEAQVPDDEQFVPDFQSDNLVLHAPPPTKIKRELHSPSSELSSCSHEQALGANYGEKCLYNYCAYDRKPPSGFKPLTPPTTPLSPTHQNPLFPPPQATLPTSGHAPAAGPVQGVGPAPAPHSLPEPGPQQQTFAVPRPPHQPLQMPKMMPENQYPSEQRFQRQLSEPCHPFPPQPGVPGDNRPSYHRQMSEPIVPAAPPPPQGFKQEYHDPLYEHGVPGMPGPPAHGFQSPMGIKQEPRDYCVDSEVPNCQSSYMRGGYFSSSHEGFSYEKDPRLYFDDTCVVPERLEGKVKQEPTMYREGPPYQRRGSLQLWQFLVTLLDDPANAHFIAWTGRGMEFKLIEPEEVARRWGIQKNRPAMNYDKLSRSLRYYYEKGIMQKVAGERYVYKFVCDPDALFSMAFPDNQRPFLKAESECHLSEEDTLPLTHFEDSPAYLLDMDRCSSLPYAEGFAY
# Summary of the method: as §1
# [3] = target: HSF1 (Homo sapiens, UniProt Q00613 1-529); conditions: protein: recombinant; tags: N-terminal GST; chain copies: 3; dsDNA, one strand shown
# Chain of HSF1 (Q00613 whole entry): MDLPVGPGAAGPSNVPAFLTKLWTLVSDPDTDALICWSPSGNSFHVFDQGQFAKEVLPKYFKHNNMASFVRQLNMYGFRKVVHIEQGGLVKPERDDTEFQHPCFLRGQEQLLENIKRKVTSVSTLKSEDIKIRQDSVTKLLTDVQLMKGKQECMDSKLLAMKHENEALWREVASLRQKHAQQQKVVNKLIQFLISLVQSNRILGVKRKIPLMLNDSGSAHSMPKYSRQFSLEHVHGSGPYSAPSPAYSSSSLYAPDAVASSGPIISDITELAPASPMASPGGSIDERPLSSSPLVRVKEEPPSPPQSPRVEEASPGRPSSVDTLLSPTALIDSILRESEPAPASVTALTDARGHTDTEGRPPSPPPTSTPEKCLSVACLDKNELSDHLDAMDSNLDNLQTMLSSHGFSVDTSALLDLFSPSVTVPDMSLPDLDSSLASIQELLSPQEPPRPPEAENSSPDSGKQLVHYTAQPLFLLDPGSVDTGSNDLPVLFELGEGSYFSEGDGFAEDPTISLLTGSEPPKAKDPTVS
# Summary of the method: as §1
# [4] = target: T2, SPIC (Homo sapiens, UniProt Q8N5J4 1-248); conditions: protein: recombinant; tags: N-terminal GST; dsDNA, one strand shown
# T2 sequence: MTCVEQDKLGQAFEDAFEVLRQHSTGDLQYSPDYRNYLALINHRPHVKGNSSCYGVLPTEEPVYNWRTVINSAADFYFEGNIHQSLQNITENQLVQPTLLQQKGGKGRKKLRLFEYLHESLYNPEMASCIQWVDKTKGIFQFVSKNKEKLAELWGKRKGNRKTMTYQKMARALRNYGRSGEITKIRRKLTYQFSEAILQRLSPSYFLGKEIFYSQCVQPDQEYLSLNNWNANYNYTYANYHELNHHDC
# Summary of the method: as §1
# [5] = target: ELF4 (Homo sapiens, UniProt Q99607 1-663); conditions: protein: recombinant; tags: N-terminal GST; dsDNA, one strand shown
# Chain of ELF4 (Q99607 whole entry): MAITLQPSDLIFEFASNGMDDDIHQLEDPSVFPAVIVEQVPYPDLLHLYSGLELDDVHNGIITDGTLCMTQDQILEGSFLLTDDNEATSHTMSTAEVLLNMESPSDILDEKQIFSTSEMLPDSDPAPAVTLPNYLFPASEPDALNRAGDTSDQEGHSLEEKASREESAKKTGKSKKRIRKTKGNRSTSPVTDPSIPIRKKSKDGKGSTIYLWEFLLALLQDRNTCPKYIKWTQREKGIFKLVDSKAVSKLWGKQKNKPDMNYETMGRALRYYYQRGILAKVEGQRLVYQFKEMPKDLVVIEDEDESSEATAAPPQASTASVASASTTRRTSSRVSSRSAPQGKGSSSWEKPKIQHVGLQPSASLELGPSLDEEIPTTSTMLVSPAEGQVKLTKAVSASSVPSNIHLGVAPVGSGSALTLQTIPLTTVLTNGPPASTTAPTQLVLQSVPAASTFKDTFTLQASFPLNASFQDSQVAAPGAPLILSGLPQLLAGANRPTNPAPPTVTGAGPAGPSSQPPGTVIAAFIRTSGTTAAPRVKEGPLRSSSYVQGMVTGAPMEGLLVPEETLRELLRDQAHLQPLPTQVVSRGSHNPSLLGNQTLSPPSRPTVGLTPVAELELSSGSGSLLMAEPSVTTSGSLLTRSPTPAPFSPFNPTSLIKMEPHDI
# Summary of the method: as §1
# [6] = target: T3, ELK4 (Homo sapiens, UniProt P28324-2 1-405); conditions: protein: recombinant; tags: N-terminal GST; dsDNA, one strand shown
# T3 sequence: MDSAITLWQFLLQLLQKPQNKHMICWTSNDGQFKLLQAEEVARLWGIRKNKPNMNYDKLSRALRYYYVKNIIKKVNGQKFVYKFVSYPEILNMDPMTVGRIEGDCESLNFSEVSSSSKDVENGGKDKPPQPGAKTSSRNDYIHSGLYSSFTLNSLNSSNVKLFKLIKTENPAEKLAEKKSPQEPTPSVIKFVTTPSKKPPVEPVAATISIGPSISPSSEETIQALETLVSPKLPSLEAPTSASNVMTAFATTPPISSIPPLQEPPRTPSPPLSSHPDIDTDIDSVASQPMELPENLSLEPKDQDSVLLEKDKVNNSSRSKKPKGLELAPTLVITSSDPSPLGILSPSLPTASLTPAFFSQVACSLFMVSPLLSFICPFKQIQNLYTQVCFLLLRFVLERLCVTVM
# Summary of the method: as §1
# [7] = target: T4, ETV2 (Homo sapiens, UniProt O00321 1-342); conditions: protein: recombinant; tags: N-terminal GST; dsDNA, one strand shown
# T4 sequence: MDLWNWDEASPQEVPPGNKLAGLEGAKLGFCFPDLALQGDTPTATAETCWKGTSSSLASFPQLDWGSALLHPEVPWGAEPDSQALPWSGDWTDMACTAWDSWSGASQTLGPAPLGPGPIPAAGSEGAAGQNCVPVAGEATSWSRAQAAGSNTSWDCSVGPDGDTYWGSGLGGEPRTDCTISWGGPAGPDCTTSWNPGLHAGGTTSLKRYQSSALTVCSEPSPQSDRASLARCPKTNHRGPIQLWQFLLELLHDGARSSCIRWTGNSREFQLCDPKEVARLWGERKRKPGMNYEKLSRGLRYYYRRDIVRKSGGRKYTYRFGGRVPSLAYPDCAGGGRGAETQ
# Summary of the method: as §1
# [8] = target: T5, ELF3 (Homo sapiens, UniProt P78545 1-371); conditions: protein: recombinant; tags: N-terminal GST; dsDNA, one strand shown
# T5 sequence: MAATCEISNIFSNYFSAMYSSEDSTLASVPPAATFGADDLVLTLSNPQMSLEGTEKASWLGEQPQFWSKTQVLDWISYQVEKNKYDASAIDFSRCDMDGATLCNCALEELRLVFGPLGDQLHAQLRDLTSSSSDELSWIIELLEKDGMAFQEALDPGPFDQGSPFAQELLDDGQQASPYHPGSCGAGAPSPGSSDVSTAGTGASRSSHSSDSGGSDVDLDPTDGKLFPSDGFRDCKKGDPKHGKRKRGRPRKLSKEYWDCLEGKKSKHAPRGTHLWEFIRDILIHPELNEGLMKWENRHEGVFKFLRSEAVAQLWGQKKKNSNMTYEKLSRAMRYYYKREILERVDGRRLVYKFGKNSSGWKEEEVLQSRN
# Summary of the method: as §1
# [9] = target: CRX (Homo sapiens, UniProt O43186 1-299); conditions: protein: recombinant; tags: N-terminal GST; dsDNA, one strand shown
# Chain of CRX (O43186 whole entry): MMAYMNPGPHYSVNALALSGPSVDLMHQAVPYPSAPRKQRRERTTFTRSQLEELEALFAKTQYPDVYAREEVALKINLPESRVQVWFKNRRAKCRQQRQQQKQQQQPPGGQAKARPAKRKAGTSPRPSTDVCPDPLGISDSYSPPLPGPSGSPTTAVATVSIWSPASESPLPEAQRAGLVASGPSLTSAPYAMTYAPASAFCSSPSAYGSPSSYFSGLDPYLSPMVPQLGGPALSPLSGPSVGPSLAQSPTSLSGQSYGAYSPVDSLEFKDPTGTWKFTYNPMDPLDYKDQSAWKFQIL
# Summary of the method: as §1
# [10] = target: ETV1 (Homo sapiens, UniProt P50549 1-477); conditions: protein: recombinant; tags: N-terminal GST; dsDNA, one strand shown
# Chain of ETV1 (P50549 whole entry): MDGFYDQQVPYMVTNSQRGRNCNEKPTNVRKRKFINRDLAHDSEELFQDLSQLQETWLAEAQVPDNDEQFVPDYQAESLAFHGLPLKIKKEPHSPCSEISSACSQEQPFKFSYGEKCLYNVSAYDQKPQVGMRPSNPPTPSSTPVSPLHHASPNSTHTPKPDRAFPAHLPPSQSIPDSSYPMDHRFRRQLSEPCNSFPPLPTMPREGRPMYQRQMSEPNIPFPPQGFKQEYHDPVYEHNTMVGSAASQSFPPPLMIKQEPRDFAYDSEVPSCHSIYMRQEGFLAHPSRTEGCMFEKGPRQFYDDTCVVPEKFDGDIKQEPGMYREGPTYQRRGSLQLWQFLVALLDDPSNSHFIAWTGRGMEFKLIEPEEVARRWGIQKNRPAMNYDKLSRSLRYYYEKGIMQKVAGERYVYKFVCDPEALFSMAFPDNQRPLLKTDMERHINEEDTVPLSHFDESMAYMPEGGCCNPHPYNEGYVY
# Summary of the method: as §1
# [11] = target: T6, ERF (Homo sapiens, UniProt P50548 1-548); conditions: protein: recombinant; tags: N-terminal GST; dsDNA, one strand shown
# T6 sequence: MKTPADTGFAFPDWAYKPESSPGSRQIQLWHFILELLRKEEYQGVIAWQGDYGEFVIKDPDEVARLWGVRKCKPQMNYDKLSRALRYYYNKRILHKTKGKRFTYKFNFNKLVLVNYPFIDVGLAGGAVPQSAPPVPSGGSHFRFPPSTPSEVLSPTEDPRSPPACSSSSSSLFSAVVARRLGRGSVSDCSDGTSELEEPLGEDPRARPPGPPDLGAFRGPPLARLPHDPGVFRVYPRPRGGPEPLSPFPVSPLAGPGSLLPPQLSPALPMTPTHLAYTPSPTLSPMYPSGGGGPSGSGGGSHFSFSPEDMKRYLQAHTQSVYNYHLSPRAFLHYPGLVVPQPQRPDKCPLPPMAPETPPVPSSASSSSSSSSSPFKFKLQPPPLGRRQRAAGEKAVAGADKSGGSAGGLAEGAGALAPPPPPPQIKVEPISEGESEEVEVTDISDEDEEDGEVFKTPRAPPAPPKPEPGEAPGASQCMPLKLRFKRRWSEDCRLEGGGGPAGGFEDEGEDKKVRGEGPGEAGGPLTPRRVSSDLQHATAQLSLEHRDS
# Summary of the method: as §1
# [12] = target: T7, ETV3L (Homo sapiens, UniProt Q6ZN32 1-361); conditions: protein: recombinant; tags: N-terminal GST; dsDNA, one strand shown
# T7 sequence: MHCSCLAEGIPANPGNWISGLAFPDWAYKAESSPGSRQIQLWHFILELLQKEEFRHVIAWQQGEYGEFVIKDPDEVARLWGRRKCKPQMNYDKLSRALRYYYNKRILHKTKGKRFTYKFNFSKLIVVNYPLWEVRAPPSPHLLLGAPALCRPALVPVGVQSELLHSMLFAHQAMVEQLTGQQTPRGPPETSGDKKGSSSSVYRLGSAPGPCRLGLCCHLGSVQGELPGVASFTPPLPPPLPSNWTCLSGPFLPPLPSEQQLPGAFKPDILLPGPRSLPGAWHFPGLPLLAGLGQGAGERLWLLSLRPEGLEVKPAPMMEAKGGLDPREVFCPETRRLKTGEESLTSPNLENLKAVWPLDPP
# Summary of the method: as §1
# [13] = target: T8, ETS2 (Homo sapiens, UniProt P15036 1-469); conditions: protein: recombinant; tags: N-terminal GST; dsDNA, one strand shown
# T8 sequence: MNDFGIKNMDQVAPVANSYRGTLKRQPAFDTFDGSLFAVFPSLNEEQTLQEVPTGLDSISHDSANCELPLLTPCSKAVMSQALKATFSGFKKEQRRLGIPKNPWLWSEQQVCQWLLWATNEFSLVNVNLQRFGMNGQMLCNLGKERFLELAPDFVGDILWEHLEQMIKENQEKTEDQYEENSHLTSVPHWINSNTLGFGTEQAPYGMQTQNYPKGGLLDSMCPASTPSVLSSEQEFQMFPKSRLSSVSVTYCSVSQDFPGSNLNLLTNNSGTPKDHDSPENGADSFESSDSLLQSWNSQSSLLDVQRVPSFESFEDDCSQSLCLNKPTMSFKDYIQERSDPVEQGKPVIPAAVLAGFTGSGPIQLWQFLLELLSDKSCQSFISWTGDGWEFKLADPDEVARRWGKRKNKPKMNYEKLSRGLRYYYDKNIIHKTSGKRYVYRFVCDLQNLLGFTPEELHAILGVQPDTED
# Summary of the method: as §1
# [14] = target: T9, SPDEF (Homo sapiens, UniProt O95238 1-335); conditions: protein: recombinant; tags: N-terminal GST; dsDNA, one strand shown
# T9 sequence: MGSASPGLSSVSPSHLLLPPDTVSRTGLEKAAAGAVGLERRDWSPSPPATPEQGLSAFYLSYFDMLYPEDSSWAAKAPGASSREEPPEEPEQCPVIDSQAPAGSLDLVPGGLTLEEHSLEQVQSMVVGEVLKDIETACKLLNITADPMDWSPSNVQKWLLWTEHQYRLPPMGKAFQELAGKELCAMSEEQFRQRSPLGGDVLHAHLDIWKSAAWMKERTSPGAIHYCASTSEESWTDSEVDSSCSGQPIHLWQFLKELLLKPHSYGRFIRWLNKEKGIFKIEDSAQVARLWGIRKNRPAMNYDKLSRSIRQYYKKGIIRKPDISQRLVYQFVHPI
# Summary of the method: as §1
# [15] = target: T10, ETV7 (Homo sapiens, UniProt Q9Y603 1-341); conditions: protein: recombinant; tags: N-terminal GST; dsDNA, one strand shown
# T10 sequence: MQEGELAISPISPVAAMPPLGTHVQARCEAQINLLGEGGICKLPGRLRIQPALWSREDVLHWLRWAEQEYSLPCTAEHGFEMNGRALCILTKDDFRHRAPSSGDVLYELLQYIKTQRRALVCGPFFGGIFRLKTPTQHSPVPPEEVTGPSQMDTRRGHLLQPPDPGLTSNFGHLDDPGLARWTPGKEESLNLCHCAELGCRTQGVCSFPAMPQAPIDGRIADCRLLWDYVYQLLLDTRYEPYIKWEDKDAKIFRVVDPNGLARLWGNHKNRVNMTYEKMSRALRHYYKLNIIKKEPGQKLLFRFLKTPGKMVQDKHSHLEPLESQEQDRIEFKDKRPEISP
# Summary of the method: as §1
# [16] = target: T11, ELF5 (Homo sapiens, UniProt Q9UKW6-2 1-255); conditions: protein: recombinant; tags: N-terminal GST; dsDNA, one strand shown
# T11 sequence: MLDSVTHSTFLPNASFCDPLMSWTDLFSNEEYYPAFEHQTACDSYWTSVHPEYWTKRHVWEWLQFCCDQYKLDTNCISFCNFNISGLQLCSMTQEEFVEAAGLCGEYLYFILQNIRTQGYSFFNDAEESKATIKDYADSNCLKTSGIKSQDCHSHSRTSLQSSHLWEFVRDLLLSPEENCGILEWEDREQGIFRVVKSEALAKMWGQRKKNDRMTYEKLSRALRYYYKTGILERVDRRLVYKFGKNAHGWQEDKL
# Summary of the method: as §1
# [17] = target: T12, ETV3 (Homo sapiens, UniProt P41162-2 1-143); conditions: protein: recombinant; tags: N-terminal GST; dsDNA, one strand shown
# T12 sequence: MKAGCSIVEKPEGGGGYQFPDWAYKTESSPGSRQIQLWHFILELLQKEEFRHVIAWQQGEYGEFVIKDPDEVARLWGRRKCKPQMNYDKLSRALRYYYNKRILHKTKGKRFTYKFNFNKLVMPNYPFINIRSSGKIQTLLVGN
# Summary of the method: as §1
# [18] = target: ETV6 (Homo sapiens, UniProt P41212 1-452); conditions: protein: recombinant; tags: N-terminal GST; dsDNA, one strand shown
# Chain of ETV6 (P41212 whole entry): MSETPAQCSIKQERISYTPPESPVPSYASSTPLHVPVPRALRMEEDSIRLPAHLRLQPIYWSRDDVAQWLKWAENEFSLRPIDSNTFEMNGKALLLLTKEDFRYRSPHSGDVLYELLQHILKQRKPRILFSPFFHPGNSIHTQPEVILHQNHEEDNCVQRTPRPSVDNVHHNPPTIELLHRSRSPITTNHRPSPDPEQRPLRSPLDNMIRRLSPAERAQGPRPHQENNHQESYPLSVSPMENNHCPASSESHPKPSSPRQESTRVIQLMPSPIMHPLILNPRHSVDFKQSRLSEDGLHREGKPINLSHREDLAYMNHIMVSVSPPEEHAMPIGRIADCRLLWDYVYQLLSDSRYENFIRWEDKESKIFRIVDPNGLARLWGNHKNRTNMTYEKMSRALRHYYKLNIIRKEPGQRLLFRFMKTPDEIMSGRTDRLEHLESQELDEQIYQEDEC
# Summary of the method: as §1
sequence,measurement,setting,value
TTTATG,binding signal,[1],"1.26 fold enrichment (6-mer frequency, TF over GST control)"
same,binding signal,[2],"1.36 fold enrichment (6-mer frequency, TF over GST control)"
same,binding signal,[3],"1.37 fold enrichment (6-mer frequency, TF over GST control)"
same,binding signal,[4],"1.5 fold enrichment (6-mer frequency, TF over GST control)"
same,binding signal,[5],"1.21 fold enrichment (6-mer frequency, TF over GST control)"
same,binding signal,[6],"1.16 fold enrichment (6-mer frequency, TF over GST control)"
same,binding signal,[7],"1.34 fold enrichment (6-mer frequency, TF over GST control)"
same,binding signal,[8],"1.37 fold enrichment (6-mer frequency, TF over GST control)"
same,binding signal,[9],"1.74 fold enrichment (6-mer frequency, TF over GST control)"
same,binding signal,[10],"1.32 fold enrichment (6-mer frequency, TF over GST control)"
same,binding signal,[11],"1.31 fold enrichment (6-mer frequency, TF over GST control)"
same,binding signal,[12],"1.36 fold enrichment (6-mer frequency, TF over GST control)"
same,binding signal,[13],"1.32 fold enrichment (6-mer frequency, TF over GST control)"
same,binding signal,[14],"1.29 fold enrichment (6-mer frequency, TF over GST control)"
same,binding signal,[15],"1.32 fold enrichment (6-mer frequency, TF over GST control)"
same,binding signal,[16],"1.29 fold enrichment (6-mer frequency, TF over GST control)"
same,binding signal,[17],"1.36 fold enrichment (6-mer frequency, TF over GST control)"
same,binding signal,[18],"1.33 fold enrichment (6-mer frequency, TF over GST control)"
